Source: PubChem BioAssay (The Scripps Research Institute Molecular Screening Center)
Most compounds without a hit are left out; they make up all but 1.1% or so of the library.
NR2F2 inh: NR2F2 (human) inhibition, primary screen; P24468; HEK293T NGFI-A luciferase reporter, luminescence; inhibition, % at 8.6 µM; hit rate 0.7% among 370,000; AID 686940;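 active means inhibition above a per-plate cutoff, mean inhibition of test wells between control levels plus 3 SD, cut at about 38% in these data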;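 further: cells cotransfected with COUP-TFII expression vector driving the NGFI-A reporter; 0% = median of COUP-TF2 test wells and 100% = reporter-only cells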
SRC1 inh: inhibits human SRC1 coactivator. HEK293 GAL4-SRC1 luciferase reporter, luminescence. inhibition, % at 3.6 µM. Q15788. hit rate 0.12% among 360,000;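 active means inhibition above the campaign mean plus 3 SD, with each screening campaign given its own cutoff, cut at about 60% in these data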;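 further: 0% = DMSO treated cells and 100% = gossypol at 36 µM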
SRC2 inh: inhibits human steroid receptor coactivator 2. Q15596. HEK293 GAL4-SRC2 luciferase reporter, luminescence. inhibition, % at 9 µM. hit rate 0.17% among 370,000;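 active means inhibition above the mean inhibition of all tested compounds plus 3 SD, set per campaign, cut at about 52% in these data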;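 further: 0% = DMSO treated cells and 100% = cells given Gossypol at 36 µM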
LRH-1 inv ag: suppresses constitutive activity of human LRH-1; HEK293T StAR-luciferase reporter, LRH-1 transfected, 24 h; hit rate 0.13% among 360,000; inhibition, % at 3.6 µM;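 active means inhibition above the mean inhibition of all tested compounds plus 3 SD, cut at about 73% in these data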;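 further: 0% = DMSO wells and 100% = reporter-only cells lacking LRH-1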
GalR3 antag: blocks the human galanin receptor 3. HEK293 GalR3-CNG cAMP membrane potential fluorescence; galR3 body fused to GalR1 C-terminus. hit rate 0.44% among 360,000. AID 651719. inhibition, % at 3 µM;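 active means inhibition above the screen-wide average plus 3 SD, cut at about 13% in these data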;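 further: forskolin and galanin both at EC90 stimulate the cells; cAMP rise reported by CNG channel membrane potential dye signal; 0% = forskolin plus galanin with DMSO and 100% = forskolin alone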
NCOA3 inh: inhibitors of human steroid receptor coactivator 3 (SRC3); Q9Y6Q9; HEK293 GAL4-SRC3 luciferase reporter, luminescence; inhibition, % at 3.6 µM; hit rate 0.17% among 360,000; AID 588352;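 active means inhibition above a per-campaign cutoff, the mean of all compounds plus 3 SD, cut at about 60% in these data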;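 further: 0% = DMSO-treated cells and 100% = gossypol-treated cells at 36 µM; higher means less SRC3-driven luciferase light from the GAL4 reporter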
GalR3 antag conf: GalR3 (human) antagonism, confirmation. hit rate 59% among 1,600. AID 652245. shares compounds with GalR3 antag. inhibition, % at 3 µM. HEK293 GalR3 CNG cAMP biosensor, membrane potential fluorescence; galR3 fused to GalR1 carboxy tail; challenged with forskolin and galanin at EC90;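 active means inhibition above the primary screen's cutoff, the mean inhibition of all screened compounds plus 3 SD, cut at about 13% in these data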;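 further: 0% = forskolin plus galanin and 100% = forskolin alone with DMSO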
CNG parental: counter-screen for GalR3 antagonists: nonspecific agonists in parental HEK-CNG cells; shares compounds with GalR3 antag; hit rate 10% among 1,600; HEK293-CNG parental cells, cAMP membrane potential fluorescence; normalised: DMSO wells 0%, forskolin wells 100%; activation, % at 3 µM; in the data active means activation above about 1.3%
Active calls of the source: *; . = not tested or not shown.

SMILES | NR2F2 inh | SRC1 inh | SRC2 inh | LRH-1 inv ag | GalR3 antag | NCOA3 inh | GalR3 antag conf | CNG parental
Cc1ccccc1-c1cc(C(=O)Nc2sc(C(=O)OC(C)C)c(C)c2C#N)c2ccccc2n1 | 22 | 30 | 3 | 22 | 71* | 55 | 100* | 1
Cc1cccc(-c2nc3ccccc3c(=O)n2NC(=O)/C=C/c2ccc([N+](=O)[O-])cc2)c1 | -22 | -3 | 7 | -29 | 45* | -1 | 34* | 0
O=C1OCc2ccc(NC(=O)c3sccc3Cl)cc21 | -7 | 5 | 14 | 1 | 15* | 4 | 7 | 0
Cc1nnc(Sc2cc(NCCCO)c([N+](=O)[O-])c3nonc23)s1 | 3 | -1 | -26 | 4 | 21* | -12 | 5 | 0
Cc1cc(-c2cc(NC(=O)Cc3c[nH]c4ccccc34)ccc2N(C)c2cccnc2)ccc1F | -5 | . | -17 | . | -6 | . | . | .
COCCn1c(C)cc(C(=O)CSc2ccc3ccccc3n2)c1C | 0 | -70 | -30 | -100 | -1 | -62 | . | .
CNC(=O)c1ccccc1C1(O)c2ccccc2CCc2ccccc21 | 14 | . | -10 | . | -8 | . | . | .
CCN(c1ccccc1)S(=O)(=O)c1cc(C(=O)Nc2ccccc2Cl)ccc1F | -2 | -13 | -1 | 3 | -6 | 14 | . | .
CCCc1ccc(Oc2cc(C)nc(N3CCOCC3)n2)cc1 | -3 | -6 | -13 | -8 | 15* | -6 | 9 | 0
N#CCC[C@@H]1CC[C@]2(CCCN(C(=O)C3CCCC3)C2)O1 | -18 | . | 0 | . | . | . | . | .
OCCCNc1ncnc2[nH]ncc12 | 10 | 1 | -1 | 6 | -2 | -5 | . | .
Cc1sc2nc(SCC(=O)c3ccc(O)c(O)c3)n(C)c(=O)c2c1C | -6 | . | -3 | . | . | . | . | .
COc1cc(/C=C2\SC(=Nc3c(C)n(C)n(-c4ccccc4)c3=O)NC2=O)ccc1O | 3 | -9 | -17 | 5 | 31* | 9 | 34* | 0
CC(C)Nc1nc(Cl)nc(N(C#N)CN2C(=O)c3ccccc3C2=O)n1 | -4 | -19 | -24 | 0 | 16* | -2 | 1 | 1
CCC(C)c1ccc(OCC(=O)Nc2ccc(CN3CCOCC3)cc2)cc1 (stereo not drawn) | 28 | -15 | 9 | 6 | 18* | 9 | 9 | 0
CC1=C(C(=O)Nc2ccccc2C(=O)N2CCN(c3ccccc3)CC2)SCCO1 | 8 | -7 | -26 | 7 | -3 | -11 | . | .
O=C(CNC(=O)c1ccccc1F)NCCN1C(=O)S/C(=C\c2ccc3c(c2)OCO3)C1=O | -12 | 5 | 15 | 1 | -5 | 3 | . | .
COc1ccc(Cl)cc1NC(=O)Nc1ccccc1SC | 14 | 3 | 11 | -3 | . | 3 | 11 | 0
COc1cc(OC)cc(-c2c(C#Cc3ccsc3)c3cc(-c4ccc(C(N)=O)cc4)ccc3n2C)c1 | 7 | 10 | -20 | -18 | . | 0 | 4 | 0
COc1ccc(OCC(=O)Nc2ccc(N3CCN(C(=O)c4ccco4)CC3)cc2)cc1 | 5 | 0 | 0 | -2 | -5 | 6 | . | .
COc1ccc(C(=O)C(CN2CCOCC2)c2ccccc2)cc1F (stereo not drawn) | -22 | 16 | 37 | -14 | 28* | 24 | 1 | 0
C=C1C(=O)C23CCC4C(C)(C(=O)OC)CCCC4(C)C2CCC1(O)C3 (stereo not drawn) | 78* | 36 | 68* | 42 | 37* | 10 | 48* | 1.6*
Cc1nc2sc(C#N)c(N)c2c2c1CCCC2 | -7 | 12 | 23 | 4 | 27* | 6 | 34* | 0
CCC[C@H]1[C@@H](NC(=O)C2CCCCC2)CC[C@@]23CCCN2C(=O)CCC[C@@H]13 | -24 | . | . | . | . | . | . | .
C=CCNC(=O)/C(=C/c1cn(-c2ccccc2)nc1-c1cccc([N+](=O)[O-])c1)NC(=O)c1ccccc1 | -16 | -5 | -41 | 28 | 16* | 9 | 8 | 0
SMILES | NR2F2 inh | SRC1 inh | SRC2 inh | LRH-1 inv ag | GalR3 antag | NCOA3 inh | GalR3 antag conf | CNG parental
C[C@@H]1CN([C@@H](C)CO)C(=O)CCCn2nncc2CO[C@H]1CN(C)C(=O)c1ccccc1 | 5 | -14 | -19 | 10 | -5 | 4 | . | .
O=C(NCCCl)NNc1c(Cl)cc(Cl)cc1Cl | -19 | -4 | -77 | -4 | 26* | -14 | 13* | 0
CCCCNC(=O)N(c1c(N)n(Cc2ccccc2)c(=O)[nH]c1=O)C1CCCC1 | 12 | -11 | 7 | 13 | -3 | 0 | . | .
O=S1(=O)c2ccc(N3CCSCC3)cc2Oc2ccccc2CN1Cc1cn(Cc2ccc(F)cc2)nn1 | 5 | . | -13 | . | . | . | . | .
CC12C=CC(C)(C3C(=O)NC(=O)C31)C1C3C(=O)NC(=O)C3C12 (stereo not drawn) | 6 | . | -18 | . | -6 | . | . | .
Cn1c(=O)c2c(nc(NCCCN3CCOCC3)n2Cc2ccc(Cl)c(Cl)c2)n(C)c1=O | -12 | . | -37 | . | 10 | . | . | .
Cc1ccc(N=C2NC(=O)/C(=C/c3cccnc3)S2)cc1C | -6 | 4 | 2 | 15 | 15* | 22 | 4 | 0
COc1ccccc1C(=O)Nc1nnc([C@H]2C[C@H](O)[C@@H](CO)O2)s1 | -15 | -16 | -10 | -1 | 25* | -7 | -2 | 0
CC(=O)/C=C/n1c(=S)oc2ccccc21 | 3 | . | -42 | . | 15* | . | 2 | 1.6*
OC1(c2ccc(OC(F)F)cc2)CSC(=Nc2cccnc2)N1C1CC1 (stereo not drawn) | 57* | 8 | 25 | 43 | 98* | -7 | -5 | 0
Fc1ccc(-c2n[nH]c(=S)n2N=Cc2cccc(OCc3ccccc3)c2)cc1 | -9 | . | -9 | . | . | . | . | .
CN1CCN(c2ncnc3c2[nH]c2ccc(F)cc23)CC1 | 0 | -5 | -14 | -12 | -5 | 12 | . | .
COc1ccc(C2CC(c3ccc4ccccc4c3)=NN2C(=O)CN2CCC(C(N)=O)CC2)cc1 (stereo not drawn) | -11 | -23 | -35 | -48 | 14* | -41 | -2 | 3.0*
NC(=O)N/N=C\c1cc(Br)ccc1O | -26 | -7 | -4 | 18 | -2 | -1 | . | .
O=[N+]([O-])c1c(Nc2ccccc2O)cc(Cl)c2nonc12 | 5 | 9 | -9 | 1 | 40* | -22 | 41* | 0
CCOC(=O)Cc1csc(NC(=O)/C=C/c2ccc(Br)o2)n1 | 28 | -12 | 10 | -18 | 1 | -11 | . | .
